Measurements: PubChem BioAssay (EPA / NIEHS)
Where “and” joins values, the source holds several entries; their conditions need not be identical. Equal values may be shown once. A structure can be active in one record and inactive in another. Calls of active or inactive are those of the source. Rule for the calls: active = hit-call score of the fitted dose curve at least 0.9, where 1 is the maximum; inactive = score below 0.9.

Key:
[1] = read-out: Vascular cell adhesion molecule 1 (VCAM1), VCAM1 (gene 7412); assay: BSK_4H_VCAM1: BioMAP Diversity Plus: 4H Assay for Vascular cell adhesion molecule 1 (VCAM1) Biomarker Activity (AID 2283033); details: primary human endothelial cells (HUVEC); actives raise or lower the signal
How it was run: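 Chemicals are added to primary human umbilical vein endothelial cells. After 24 h, VCAM-1 levels are measured by ELISA. Values come from bidirectional fitting referenced to DMSO.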

[2] = read-out: Interferon-gamma inducible Protein 10 (IP10), CXCL10 (gene 3627); assay: BSK_BE3C_IP10: BioMAP Diversity Plus: BE3C Assay for Interferon-gamma inducible Protein 10 (IP10) Biomarker Activity (AID 2283034); details: primary human bronchial epithelial cells; actives raise or lower the signal
How it was run: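 IP-10 quantified by ELISA serves as the endpoint. Cells: primary human bronchial epithelium, read 24 h after compound addition. Activity is derived by bidirectional fitting with DMSO as negative control.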

[3] = read-out: Transforming growth factor beta 1 (TGFb1), TGFB1 (gene 7040); assay: BSK_BE3C_TGFb1: BioMAP Diversity Plus: BE3C Assay for Transforming growth factor beta 1 (TGFb1) Biomarker Activity (AID 2283036); details: primary human bronchial epithelial cells; actives raise or lower the signal
How it was run: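 Bronchial epithelial primary cells are treated with test chemical, then TGF-b1 is quantified by ELISA after 24 hours. Values derive from bidirectional fitting against DMSO, with cytotoxicity checked by SRB staining in parallel cultures.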

[4] = read-out: Plasminogen activator inhibitor-1 (PAI1), SERPINE1 (gene 5054); assay: BSK_BE3C_PAI1: BioMAP Diversity Plus: BE3C Assay for Plasminogen activator inhibitor-1 (PAI1) Biomarker Activity (AID 2283037); details: primary human bronchial epithelial cells; actives raise or lower the signal
How it was run: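 Values derive from bidirectional fitting against DMSO baseline of PAI-1 levels, measured by ELISA in human bronchial epithelial cells 24 h after compound addition.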

[5] = read-out: urokinase plasminogen activator (uPA), PLAU (gene 5328); assay: BSK_BE3C_uPA: BioMAP Diversity Plus: BE3C Assay for urokinase plasminogen activator (uPA) Biomarker Activity (AID 2283038); details: primary human bronchial epithelial cells; actives raise or lower the signal
How it was run: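 Bronchial epithelial cells (human, primary); chemical 24 h; uPA by ELISA; bidirectional fit vs DMSO. SRB (0.1%, after 10% TCA fixation, 560 nm) in parallel cultures for cytotoxicity.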

[6] = read-out: Urokinase-type plasminogen activator receptor (uPAR), PLAUR (gene 5329); assay: BSK_BE3C_uPAR: BioMAP Diversity Plus: BE3C Assay for Urokinase-type plasminogen activator receptor (uPAR) Biomarker Activity (AID 2283039); details: primary human bronchial epithelial cells; actives raise or lower the signal
How it was run: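 Steps: dose human primary bronchial epithelial cells, incubate 24 h, measure uPAR by ELISA, then fit gain- or loss-of-signal response bidirectionally relative to DMSO.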

[7] = read-out: Interleukin-6 (IL6), IL6 (gene 3569); assay: BSK_CASM3C_IL6: BioMAP Diversity Plus: CASM3C Assay for Interleukin-6 (IL6) Biomarker Activity for (AID 2283040); details: primary human coronary artery smooth muscle cells; actives raise or lower the signal
[8] = read-out: Tissue plasminogen activator (tPA), PLAT (gene 5327); assay: BSK_BE3C_tPA: BioMAP Diversity Plus: BE3C Assay for Tissue plasminogen activator (tPA) Biomarker Activity (AID 2283041); details: primary human bronchial epithelial cells; actives raise or lower the signal
How it was run: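 Gain- or loss-of-signal in tPA, measured by ELISA, derived by bidirectional fitting against DMSO. Cells: human primary bronchial epithelial; read at 24 h after chemical dosing.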

[9] = read-out: Interleukin-8 (IL8), CXCL8 (gene 3576); assay: BSK_CASM3C_IL8: BioMAP Diversity Plus: CASM3C Assay for Interleukin-8 (IL8) Biomarker Activity (AID 2283042); details: primary human coronary artery smooth muscle cells; actives raise or lower the signal;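 note: IL-8 protein level quantified by ELISA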
[10] = read-out: Human Leukocyte Antigen - DR isotype (HLADR), HLA-DRA (gene 3122); assay: BSK_CASM3C_HLADR: BioMAP Diversity Plus: CASM3C Assay for Human Leukocyte Antigen - DR isotype (HLADR) Biomarker Activity (AID 2283043); details: primary human coronary artery smooth muscle cells; actives raise or lower the signal;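 note: cell-surface HLA-DR protein level quantified by ELISA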
[11] = read-out: Macrophage colony-stimulating factor (MCSF), CSF1 (gene 1435); assay: BSK_CASM3C_MCSF: BioMAP Diversity Plus: CASM3C Assay for Macrophage colony-stimulating factor (MCSF) Biomarker Activity (AID 2283044); details: primary human coronary artery smooth muscle cells; actives raise or lower the signal;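 note: M-CSF protein amount quantified by ELISA after 24 h exposure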
[12] = read-out: Low-density lipoprotein receptor (LDLR), LDLR (gene 3949); assay: BSK_CASM3C_LDLR: BioMAP Diversity Plus: CASM3C Assay for Low-density lipoprotein receptor (LDLR) Biomarker Activity (AID 2283045); details: primary human coronary artery smooth muscle cells; actives raise or lower the signal;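 note: LDLR protein level on the cell surface quantified by ELISA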
[13] = read-out: Monocyte Chemoattractant Protein-1 (MCP1), CCL2 (gene 6347); assay: BSK_CASM3C_MCP1: BioMAP Diversity Plus: CASM3C Assay for Monocyte Chemoattractant Protein-1 (MCP1) Biomarker Activity (AID 2283046); details: primary human coronary artery smooth muscle cells; actives raise or lower the signal;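 note: MCP-1 level quantified by ELISA 24 h after dosing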
[14] = BSK_CASM3C_Proliferation: Cell Proliferation Assessment in the BioMAP Diversity Plus: CASM3C Assay (AID 2283047); details: primary human coronary artery smooth muscle cells;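 note: sulforhodamine B total protein stain as relative cell number at 560 nm; sub-confluent cells exposed 48 h before staining; fitted both ways against DMSO so gain or loss of cell number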
[15] = read-out: Monokine induced gamma interferon (MIG), CXCL9 (gene 4283); assay: BSK_CASM3C_MIG: BioMAP Diversity Plus: CASM3C Assay for Monokine induced gamma interferon (MIG) Biomarker Activity (AID 2283048); details: primary human coronary artery smooth muscle cells; actives raise or lower the signal;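 note: MIG protein level measured by ELISA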
[16] = read-out: serum amyloid A (SAA), SAA1 (gene 6288); assay: BSK_CASM3C_SAA: BioMAP Diversity Plus: CASM3C Assay for serum amyloid A (SAA) Biomarker Activity (AID 2283049); details: primary human coronary artery smooth muscle cells; actives raise or lower the signal;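 note: SAA protein level quantified by ELISA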
[17] = BSK_CASM3C_SRB: Viability Assessment in the BioMAP Diversity Plus: CASM3C Assay (AID 2283050); details: primary human coronary artery smooth muscle cells;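 note: total protein by SRB staining as cytotoxicity measure in parallel cultures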
[18] = read-out: Thrombomodulin, THBD (gene 7056); assay: BSK_CASM3C_Thrombomodulin: BioMAP Diversity Plus: CASM3C Assay for Thrombomodulin Biomarker Activity (AID 2283051); details: primary human coronary artery smooth muscle cells; actives raise or lower the signal;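 note: thrombomodulin protein level measured by ELISA 24 h after dosing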
[19] = read-out: Tissue Factor, F3 (gene 2152); assay: BSK_CASM3C_TissueFactor: BioMAP Diversity Plus: CASM3C Assay for Tissue Factor Biomarker Activity (AID 2283052); details: primary human coronary artery smooth muscle cells; actives raise or lower the signal;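 note: cell surface tissue factor protein level read by ELISA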
[20] = read-out: Monokine induced gamma interferon (MIG), CXCL9 (gene 4283); assay: BSK_BE3C_MIG: BioMAP Diversity Plus: BE3C Assay for Monokine induced gamma interferon (MIG) Biomarker Activity (AID 2283035); details: primary human bronchial epithelial cells; actives raise or lower the signal
How it was run: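 Dose cells (human primary bronchial epithelial), incubate 24 h, quantify MIG by ELISA, then fit concentration–response in both directions relative to DMSO control.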

Measured: AC50

CCN(CC)C(=O)c1cccc(C)c1
not listed: [20]
inactive: all other assays above

CCOC(=O)[C@H](C)Oc1ccc(Oc2nc3ccc(Cl)cc3o2)cc1
active: [4] 3.97 µM
inactive: all other assays above

COC(=O)c1ccc(CNS(C)(=O)=O)cc1S(=O)(=O)NC(=O)Nc1nc(OC)cc(OC)n1
inactive: all assays above

S=C(S)NCCNC(=S)S.[Mn+2].[S-]C([S-])=NCCN=C([S-])[S-].[Zn+2]
active: [1] 10 µM | [2] 15.2 µM | [5] 209 nM and 1.08 µM and 2.73 µM | [10] 10 µM | [11] 5.89 µM | [12] 10 µM and 5.32 µM | [14] 14.2 µM [middle of 4 runs] | [19] 4.17 µM [middle of 4 runs]
inactive: [1] | [2] | [3] | [4] | [5] | [6] | [7] | [8] | [9] | [10] | [11] | [12] | [13] | [14] | [15] | [16] | [17] | [18] | [19]

COC(=O)c1cccc(C)c1S(=O)(=O)NC(=O)Nc1nc(OCC(F)(F)F)nc(N(C)C)n1
not listed: [20]
inactive: all other assays above

OB(O)O
not listed: [20]
inactive: all other assays above

Oc1ccc(C(c2ccc(O)cc2)C(Cl)(Cl)Cl)cc1
active: [1] 26 µM | [2] 29.3 µM | [20] 34.7 µM | [4] 28.5 µM | [5] 36.6 µM | [6] 31.1 µM | [11] 9.36 µM | [14] 20 µM | [17] 20.9 µM | [18] 15.5 µM
inactive: [3] | [7] | [8] | [9] | [10] | [12] | [13] | [15] | [16] | [19]

CCCOC(=O)c1ccc(C(=O)OCCC)nc1
inactive: all assays above

CCCCC(CC)COC(=O)c1ccccc1C(=O)O (configuration not stated)
active: [3] 5.04 µM | [5] 29.9 µM
not listed: [20]
inactive: all other assays above

CCN(Cc1c(F)cccc1Cl)c1c([N+](=O)[O-])cc(C(F)(F)F)cc1[N+](=O)[O-]
active: [1] 4.57 µM | [12] 13.5 µM | [14] 12.3 µM
not listed: [20]
inactive: all other assays above

COC(=O)c1ccccc1S(=O)(=O)NC(=O)Nc1nc(OC(F)F)cc(OC(F)F)n1
not listed: [20]
inactive: all other assays above

CCCN(CCC)C(=O)SCC
inactive: all assays above

COc1c(Cl)ccc(Cl)c1C(=O)O
not listed: [20]
inactive: all other assays above

CCOC(=O)c1ccc(O)cc1
not listed: [20]
inactive: all other assays above

CC(C)(c1ccc(O)cc1)c1ccc(O)cc1
inactive: [1] | [2] | [3] | [4] | [5] | [6] | [7] | [8] | [9] | [10] | [11] | [12] | [13] | [14] | [15] | [16] | [17] | [18] | [19]
active: [1] 7.53 µM | [2] 9.06 µM | [4] 24.3 µM | [8] 8.08 µM | [18] 8.47 µM

CCC(O)=C1C(=O)CC(C(=O)O)CC1=O (configuration not stated)
inactive: all assays above

CCCCCCC(C)OC(=O)COc1nc(F)c(Cl)c(N)c1Cl (configuration not stated)
active: [1] 39 µM | [9] 32.9 µM | [10] 31.9 µM | [11] 30.2 µM | [13] 29.9 µM | [14] 36.1 µM | [15] 31.6 µM | [16] 25.7 µM | [17] 35.3 µM | [18] 29.7 µM
inactive: all other assays above

CCCCC(CC)CN1C(=O)C2C3C=CC(C3)C2C1=O (configuration not stated)
active: [2] 18.2 µM | [4] 28.1 µM
inactive: all other assays above

N#CSCSc1nc2ccccc2s1
active: [1] 5.21 µM and 12.8 µM | [2] 9.03 µM and 11.8 µM | [20] 9.86 µM and 12.2 µM | [3] 11.2 µM | [4] 4.99 µM and 11.8 µM | [5] 6.61 µM and 12.1 µM | [6] 5.42 µM and 11.5 µM | [7] 8.6 µM and 36.5 µM | [8] 5.25 µM | [9] 10.8 µM and 31.2 µM | [10] 2.62 µM and 36.7 µM | [11] 6.33 µM and 26.9 µM | [12] 8.61 µM | [13] 9.06 µM and 29.6 µM | [14] 1.33 µM and 5.49 µM | [15] 7.5 µM and 18.8 µM | [16] 4.93 µM and 33.5 µM | [17] 11.9 µM and 31.5 µM | [18] 36.7 µM | [19] 1.85 µM
inactive: [3] | [8] | [12] | [18] | [19]

CCSC(=O)N(CC(C)C)CC(C)C
inactive: all assays above

CC(C)(C)[C@@H](O)[C@@H](Cc1ccc(Cl)cc1)n1cncn1
not listed: [20]
inactive: all other assays above
